The results in this text go back to paper PMC7862700, “An all-to-all approach to the identification of sequence-specific readers for epigenetic DNA modifications on cytosine”.

Holding throughout (assay): DAPPL (digital affinity profiling via proximity ligation, sequencing); 10 mM Tris-HCl pH 7.5, 50 mM NaCl, 1 mM DTT, 4% glycerol, room temperature, 30 min; GST-TFs on glutathione beads, 16-mer random dsDNA library, 0.1% formaldehyde crosslink after washing; high values mean tight binding
Details in all cases: protein: recombinant; tags: N-terminal GST; dsDNA, one strand shown

One experiment addresses T1, FLI1 (Homo sapiens, UniProt Q01543 1-452).
T1 sequence: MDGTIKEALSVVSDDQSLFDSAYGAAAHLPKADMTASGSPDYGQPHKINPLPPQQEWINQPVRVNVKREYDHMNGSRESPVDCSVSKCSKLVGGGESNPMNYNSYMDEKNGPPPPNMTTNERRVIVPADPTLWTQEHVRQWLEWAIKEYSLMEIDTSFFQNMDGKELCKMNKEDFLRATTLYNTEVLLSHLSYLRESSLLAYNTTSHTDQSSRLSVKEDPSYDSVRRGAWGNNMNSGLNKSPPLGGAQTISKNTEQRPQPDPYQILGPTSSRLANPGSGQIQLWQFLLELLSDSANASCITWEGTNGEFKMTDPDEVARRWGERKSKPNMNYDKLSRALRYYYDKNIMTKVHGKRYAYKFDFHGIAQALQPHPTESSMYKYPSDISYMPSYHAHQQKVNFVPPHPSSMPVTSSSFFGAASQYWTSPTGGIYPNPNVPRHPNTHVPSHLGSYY
Put shortly: (§1)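 Human transcription factors were made in yeast as GST fusions, captured on glutathione beads and barcoded with DNA. With a tag-only sample included, the pool was incubated with 200 nmole of a random double-stranded 16-mer DNA library in Tris/NaCl/DTT/glycerol buffer at room temperature for 30 min, then crosslinked with 0.1% formaldehyde after washing, ligated by proximity, amplified and sequenced. For binding signal, each hexamer's read frequency for a factor is divided by its frequency for the tag-only sample.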

A further experiment addresses T2, ELK1 (Homo sapiens, UniProt P19419 1-428).
T2 sequence: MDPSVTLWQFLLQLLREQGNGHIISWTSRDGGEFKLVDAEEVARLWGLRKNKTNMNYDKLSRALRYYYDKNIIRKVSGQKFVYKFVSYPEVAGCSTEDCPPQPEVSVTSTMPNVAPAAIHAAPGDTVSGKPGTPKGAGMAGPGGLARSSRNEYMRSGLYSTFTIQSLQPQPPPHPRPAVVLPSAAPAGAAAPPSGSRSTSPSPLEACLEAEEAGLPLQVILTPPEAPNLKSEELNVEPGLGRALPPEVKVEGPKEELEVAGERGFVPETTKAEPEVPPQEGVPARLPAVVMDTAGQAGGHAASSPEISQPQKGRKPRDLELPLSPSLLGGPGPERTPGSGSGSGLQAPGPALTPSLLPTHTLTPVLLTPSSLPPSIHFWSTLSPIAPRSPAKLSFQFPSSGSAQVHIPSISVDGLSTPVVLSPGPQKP
In outline:
as §1

A further experiment has as its target T3, GABPA (Homo sapiens, UniProt Q06546 1-454).
T3 sequence: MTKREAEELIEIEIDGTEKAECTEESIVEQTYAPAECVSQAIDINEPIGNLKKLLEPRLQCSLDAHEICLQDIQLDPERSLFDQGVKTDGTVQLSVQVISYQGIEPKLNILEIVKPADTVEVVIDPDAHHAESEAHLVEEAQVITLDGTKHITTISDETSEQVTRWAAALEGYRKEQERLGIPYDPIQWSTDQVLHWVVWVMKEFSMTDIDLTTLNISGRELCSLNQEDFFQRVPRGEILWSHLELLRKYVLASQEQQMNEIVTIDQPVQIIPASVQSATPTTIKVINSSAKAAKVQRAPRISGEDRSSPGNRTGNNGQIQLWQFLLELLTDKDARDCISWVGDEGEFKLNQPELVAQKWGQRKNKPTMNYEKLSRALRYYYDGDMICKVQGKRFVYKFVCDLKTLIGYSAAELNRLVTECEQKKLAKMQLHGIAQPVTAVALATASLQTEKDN
Put shortly: as §1

For a further experiment, the target named is T4, ERG (Homo sapiens, UniProt P11308 1-479).
T4 sequence: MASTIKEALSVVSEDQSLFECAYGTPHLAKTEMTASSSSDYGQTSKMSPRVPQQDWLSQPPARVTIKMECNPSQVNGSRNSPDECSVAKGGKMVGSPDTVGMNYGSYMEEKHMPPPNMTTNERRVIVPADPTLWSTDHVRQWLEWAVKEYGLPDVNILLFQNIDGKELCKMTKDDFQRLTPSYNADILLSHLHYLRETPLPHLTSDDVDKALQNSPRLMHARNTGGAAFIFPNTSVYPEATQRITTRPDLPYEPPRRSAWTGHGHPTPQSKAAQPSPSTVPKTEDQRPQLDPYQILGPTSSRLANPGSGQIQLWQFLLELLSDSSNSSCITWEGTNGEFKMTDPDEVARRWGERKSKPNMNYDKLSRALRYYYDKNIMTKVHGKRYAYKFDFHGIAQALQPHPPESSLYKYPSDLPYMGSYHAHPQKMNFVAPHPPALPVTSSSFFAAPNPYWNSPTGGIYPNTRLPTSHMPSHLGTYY
Put shortly:
as §1

The next experiment addresses ELF1 (Homo sapiens, UniProt P32519 1-619). In outline: as §1
In another experiment the target is T5, EHF (Homo sapiens, UniProt Q9NZC4 1-300).
T5 sequence: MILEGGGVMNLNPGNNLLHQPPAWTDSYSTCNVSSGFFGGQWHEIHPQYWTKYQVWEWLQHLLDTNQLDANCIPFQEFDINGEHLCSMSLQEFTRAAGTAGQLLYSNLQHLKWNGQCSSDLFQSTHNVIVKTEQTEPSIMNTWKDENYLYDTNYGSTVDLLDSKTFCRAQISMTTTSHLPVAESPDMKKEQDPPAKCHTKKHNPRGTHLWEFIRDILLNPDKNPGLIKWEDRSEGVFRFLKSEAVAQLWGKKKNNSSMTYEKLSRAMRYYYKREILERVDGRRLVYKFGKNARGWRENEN
In outline:
as §1

The target in a further experiment is SPI1 (Homo sapiens, UniProt P17947 1-270). In outline:
as §1

A further experiment concerns the target SPIB (Homo sapiens, UniProt Q01892 1-262). Put shortly: as §1
Another experiment addresses T6, ELK3 (Homo sapiens, UniProt P41970 1-407).
T6 sequence: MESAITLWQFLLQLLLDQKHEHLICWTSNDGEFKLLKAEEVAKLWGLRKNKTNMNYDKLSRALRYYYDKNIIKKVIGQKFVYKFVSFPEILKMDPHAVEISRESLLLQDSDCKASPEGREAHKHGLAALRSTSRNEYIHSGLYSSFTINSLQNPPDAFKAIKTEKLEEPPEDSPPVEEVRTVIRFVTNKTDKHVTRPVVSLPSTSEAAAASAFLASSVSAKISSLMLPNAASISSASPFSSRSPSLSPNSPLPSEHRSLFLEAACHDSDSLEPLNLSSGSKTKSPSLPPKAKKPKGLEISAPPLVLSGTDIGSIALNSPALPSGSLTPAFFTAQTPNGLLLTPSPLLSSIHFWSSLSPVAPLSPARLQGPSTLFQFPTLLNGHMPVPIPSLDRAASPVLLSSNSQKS
In outline:
as §1

Sequence of ELF1 (P32519 whole entry): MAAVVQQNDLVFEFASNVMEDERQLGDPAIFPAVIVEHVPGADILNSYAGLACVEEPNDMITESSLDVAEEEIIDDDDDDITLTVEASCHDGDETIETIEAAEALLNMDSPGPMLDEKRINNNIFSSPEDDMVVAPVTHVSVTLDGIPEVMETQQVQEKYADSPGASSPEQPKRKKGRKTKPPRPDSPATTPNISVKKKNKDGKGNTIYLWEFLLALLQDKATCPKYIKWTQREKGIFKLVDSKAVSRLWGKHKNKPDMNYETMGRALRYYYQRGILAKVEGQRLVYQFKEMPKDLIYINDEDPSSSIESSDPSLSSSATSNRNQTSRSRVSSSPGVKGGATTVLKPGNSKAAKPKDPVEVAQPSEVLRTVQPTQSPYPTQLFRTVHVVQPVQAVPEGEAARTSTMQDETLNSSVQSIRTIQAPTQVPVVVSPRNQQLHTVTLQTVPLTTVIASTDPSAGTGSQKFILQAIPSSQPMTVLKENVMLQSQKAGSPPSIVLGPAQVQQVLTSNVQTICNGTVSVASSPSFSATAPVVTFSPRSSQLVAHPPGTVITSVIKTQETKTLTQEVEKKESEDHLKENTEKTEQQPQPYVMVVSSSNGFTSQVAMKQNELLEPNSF
Sequence of SPIB (Q01892 whole entry): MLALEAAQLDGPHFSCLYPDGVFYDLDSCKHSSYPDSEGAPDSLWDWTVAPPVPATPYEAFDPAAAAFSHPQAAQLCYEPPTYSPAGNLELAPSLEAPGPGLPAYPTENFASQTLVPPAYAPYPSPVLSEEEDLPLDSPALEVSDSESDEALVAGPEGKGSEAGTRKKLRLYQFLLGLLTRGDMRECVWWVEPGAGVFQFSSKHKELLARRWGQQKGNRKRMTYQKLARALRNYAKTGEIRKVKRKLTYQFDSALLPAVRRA

ATATTT: the binding signal is 1.6 fold enrichment (6-mer frequency, TF over GST control) in the experiment with FLI1; 1.54 fold enrichment (6-mer frequency, TF over GST control) with ELK1; 1.55 fold enrichment (6-mer frequency, TF over GST control) in the experiment with GABPA; 1.53 fold enrichment (6-mer frequency, TF over GST control) with ERG; 1.55 fold enrichment (6-mer frequency, TF over GST control) with ELF1; 1.56 fold enrichment (6-mer frequency, TF over GST control) with EHF. In addition, the binding signal is 1.43 fold enrichment (6-mer frequency, TF over GST control) with SPI1; 1.51 fold enrichment (6-mer frequency, TF over GST control) with SPIB; 1.47 fold enrichment (6-mer frequency, TF over GST control) with ELK3.

For ACACAC, the binding signal in the experiment with FLI1 is 1.24 fold enrichment (6-mer frequency, TF over GST control); with ELK1, 1.13 fold enrichment (6-mer frequency, TF over GST control); with GABPA, 1.21 fold enrichment (6-mer frequency, TF over GST control); with ERG, 1.22 fold enrichment (6-mer frequency, TF over GST control); in the experiment with ELF1, 1.19 fold enrichment (6-mer frequency, TF over GST control); with EHF, 1.23 fold enrichment (6-mer frequency, TF over GST control). The binding signal is 1.14 fold enrichment (6-mer frequency, TF over GST control) with SPI1; 1.19 fold enrichment (6-mer frequency, TF over GST control) with SPIB; 1.12 fold enrichment (6-mer frequency, TF over GST control) in the experiment with ELK3.

In the case of TGCTCA, the binding signal with FLI1 was 1.32 fold enrichment (6-mer frequency, TF over GST control); with ELK1, 1.28 fold enrichment (6-mer frequency, TF over GST control); with GABPA, 1.34 fold enrichment (6-mer frequency, TF over GST control); with ERG, 1.41 fold enrichment (6-mer frequency, TF over GST control); with ELF1, 1.41 fold enrichment (6-mer frequency, TF over GST control); in the experiment with EHF, 1.36 fold enrichment (6-mer frequency, TF over GST control). Further, the binding signal with SPI1 was 1.27 fold enrichment (6-mer frequency, TF over GST control); in the experiment with SPIB, 1.35 fold enrichment (6-mer frequency, TF over GST control); with ELK3 it was 1.19 fold enrichment (6-mer frequency, TF over GST control).

On to CCGCAC, for which the binding signal with FLI1 is 1.45 fold enrichment (6-mer frequency, TF over GST control); with ELK1, 1.45 fold enrichment (6-mer frequency, TF over GST control); in the experiment with GABPA, 1.5 fold enrichment (6-mer frequency, TF over GST control); with ERG it was 1.42 fold enrichment (6-mer frequency, TF over GST control); with ELF1, 1.55 fold enrichment (6-mer frequency, TF over GST control); with EHF, 1.5 fold enrichment (6-mer frequency, TF over GST control). Besides, the binding signal in the experiment with SPI1 is 1.52 fold enrichment (6-mer frequency, TF over GST control); with SPIB it was 1.41 fold enrichment (6-mer frequency, TF over GST control); in the experiment with ELK3 it was 1.52 fold enrichment (6-mer frequency, TF over GST control).

For the sequence AATTCT, the binding signal is 1.4 fold enrichment (6-mer frequency, TF over GST control) in the experiment with FLI1; 1.22 fold enrichment (6-mer frequency, TF over GST control) in the experiment with ELK1; 1.38 fold enrichment (6-mer frequency, TF over GST control) with GABPA; 1.31 fold enrichment (6-mer frequency, TF over GST control) in the experiment with ERG; 1.32 fold enrichment (6-mer frequency, TF over GST control) in the experiment with ELF1; 1.28 fold enrichment (6-mer frequency, TF over GST control) in the experiment with EHF. Besides, the binding signal was 1.27 fold enrichment (6-mer frequency, TF over GST control) with SPI1; 1.39 fold enrichment (6-mer frequency, TF over GST control) with SPIB; 1.38 fold enrichment (6-mer frequency, TF over GST control) in the experiment with ELK3.

For the sequence ATCCCA, the binding signal with FLI1 was 1.07 fold enrichment (6-mer frequency, TF over GST control); with ELK1, 1.14 fold enrichment (6-mer frequency, TF over GST control); with GABPA, 1.15 fold enrichment (6-mer frequency, TF over GST control); in the experiment with ERG, 1.2 fold enrichment (6-mer frequency, TF over GST control); in the experiment with ELF1, 1.22 fold enrichment (6-mer frequency, TF over GST control); with EHF it was 1.15 fold enrichment (6-mer frequency, TF over GST control). The binding signal was 1.03 fold enrichment (6-mer frequency, TF over GST control) with SPI1; 1.05 fold enrichment (6-mer frequency, TF over GST control) with SPIB; 1.2 fold enrichment (6-mer frequency, TF over GST control) in the experiment with ELK3.

In the case of CTTCTA, the binding signal was 1.39 fold enrichment (6-mer frequency, TF over GST control) with FLI1; 1.41 fold enrichment (6-mer frequency, TF over GST control) with ELK1; 1.44 fold enrichment (6-mer frequency, TF over GST control) with GABPA; 1.32 fold enrichment (6-mer frequency, TF over GST control) with ERG; 1.52 fold enrichment (6-mer frequency, TF over GST control) in the experiment with ELF1; 1.54 fold enrichment (6-mer frequency, TF over GST control) in the experiment with EHF. The binding signal is 1.41 fold enrichment (6-mer frequency, TF over GST control) with SPI1; 1.48 fold enrichment (6-mer frequency, TF over GST control) with SPIB; 1.34 fold enrichment (6-mer frequency, TF over GST control) with ELK3.

For CCGCCG, the binding signal in the experiment with FLI1 was 1.29 fold enrichment (6-mer frequency, TF over GST control); with ELK1, 1.4 fold enrichment (6-mer frequency, TF over GST control); with GABPA, 1.41 fold enrichment (6-mer frequency, TF over GST control); with ERG it was 1.37 fold enrichment (6-mer frequency, TF over GST control); with ELF1, 1.26 fold enrichment (6-mer frequency, TF over GST control); with EHF, 1.34 fold enrichment (6-mer frequency, TF over GST control). Further, the binding signal is 1.27 fold enrichment (6-mer frequency, TF over GST control) with SPI1; 1.16 fold enrichment (6-mer frequency, TF over GST control) with SPIB; 1.26 fold enrichment (6-mer frequency, TF over GST control) in the experiment with ELK3.
